The results in this text go back to PubChem BioAssay (NCI).

Some test systems named below: NCI-H23 lung; NCI-H226 lung; NCI-H322M lung; HOP-62 NSCLC; NCI-H460 lung; HOP-92 NSCLC; NCI-H522 lung; A549/ATCC NSCLC; 786-0 renal; COLO 205 colon; DU-145 prostate; K-562 leukemia; MALME-3M melanoma; MDA-MB-231 breast; RXF 393 renal; SF-268 CNS; SF-295 CNS; SF-539 CNS; UACC-257 melanoma; M14 melanoma.
Assay in all cases: NCI-60 one-dose screen, 48 h (100 = growth as untreated, 0 = no growth, -100 = all killed)
Common to all, as to details: 10 µM unless noted

Compounds without any hit were thinned out: in the full panel of roughly 83,000, 20% have a hit.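 Results are percent growth after 48 hours of single-concentration exposure. 100 means growth as in untreated cells, lower positive values show inhibition; negative values down to -100 show cell death.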 Unmarked numbers belong to inactive results. Calls of active or inactive are those of the source. The calls were made as follows: active = growth percent below 10; inactive = the rest.

For `CC(C)C1=NOC(=O)C1=Cc1cn(-c2ccccc2)nc1-c1ccc(Cl)cc1`, the growth in the assay on NCI-H23 lung is 84.8%; in the assay with NCI-H226 lung, 92.6%; in the assay on NCI-H322M lung it was 93.9%; in the assay with HOP-62 NSCLC it was 92.4%; with NCI-H460 lung, 85.3%; in the assay with HOP-92 NSCLC, 86.9%. Moreover, the growth with NCI-H522 lung was 80.8%; in the assay on A549/ATCC NSCLC, 100%; with 786-0 renal, 80.7%; in the assay with COLO 205 colon it was 99.6%; in the assay on DU-145 prostate, 94.3%; in the assay with K-562 leukemia it was 42.8%. For the same compound, the growth in the assay on MALME-3M melanoma is 93.2%; in the assay on MDA-MB-231 breast it was 97%; in the assay on RXF 393 renal, 58.2%; in the assay with SF-268 CNS it was 99.3%; in the assay on SF-295 CNS, 96.9%; in the assay with SF-539 CNS it was 75.9%. Moreover, the figures for the growth in the assay on UACC-257 melanoma and in the assay on M14 melanoma were 105% and 76.4%, respectively.
In the case of `CCN(CC)c1ccc2cc(NC(=O)OCCNC(=O)CCNC(=O)[C@H](CC(C)C)NC(=O)C(C)(C)NC(=O)C(C)(C)NC(=O)[C@H](CC(C)C)NC(=O)CCNC(=O)C(C)(C)NC(=O)[C@H](CC(C)C)NC(=O)CCNC(=O)[C@@](C)(CC)NC(=O)[C@H](C)NC(=O)CCNC(=O)C(C)(C)NC(=O)[C@H](C)NC(=O)[C@@H]3CCCN3C(=O)[C@@](C)(CC)NC(=O)[C@H](Cc3ccccc3)NC(=O)C3CCCN3C(=O)C(C)(C)NC(=O)C3CCCN3C(=O)C(C)(C)NC(C)=O)c(=O)oc2c1` (stereo not given in full), the growth is -85.9% (active) in the assay with NCI-H23 lung; -65.9% (active) in the assay on NCI-H226 lung; -80.3% (active) with NCI-H322M lung; -86.7% (active) in the assay on HOP-62 NSCLC; -76.9% (active) in the assay on NCI-H460 lung; -95.8% (active) in the assay with HOP-92 NSCLC. Also, the growth in the assay on NCI-H522 lung is -82.3% (active); with A549/ATCC NSCLC, -76% (active); in the assay on 786-0 renal it was -94.8% (active); in the assay on COLO 205 colon, -81.1% (active); in the assay with DU-145 prostate, -100% (active); with K-562 leukemia it was -59.5% (active). Also, the growth in the assay with MALME-3M melanoma was -80.4% (active); in the assay on MDA-MB-231 breast, -83.2% (active); in the assay on RXF 393 renal, -82% (active); in the assay on SF-268 CNS, -94.6% (active); in the assay with SF-295 CNS, -84.7% (active); in the assay with SF-539 CNS, -84.7% (active). The growth is -89.4% (active) with UACC-257 melanoma and -79.4% (active) with M14 melanoma.
For `CCCCNC(=O)NS(=O)(=O)Cc1ccccc1`, the growth in the assay on NCI-H23 lung is 114%; in the assay on NCI-H226 lung, 107%; with NCI-H322M lung, 118%; with HOP-62 NSCLC it was 107%; in the assay with NCI-H460 lung, 111%; in the assay on HOP-92 NSCLC it was 94.4%. In addition, the growth in the assay on NCI-H522 lung is 102%; in the assay on A549/ATCC NSCLC, 101%; in the assay on 786-0 renal, 99%; in the assay on COLO 205 colon, 118%; in the assay on DU-145 prostate, 111%; in the assay on K-562 leukemia it was 99.7%. The growth is 117% in the assay on MALME-3M melanoma; 127% with MDA-MB-231 breast; 124% with RXF 393 renal; 107% with SF-268 CNS; 116% in the assay on SF-295 CNS; 101% in the assay on SF-539 CNS. In addition, the growth in the assay on UACC-257 melanoma was 104%; in the assay with M14 melanoma, 106%.
Take `CC1(C)C(=O)/C(=C\c2cccnc2)C[C@]2(C)[C@H]3CC[C@@H]4[C@H]5[C@H](C(=O)/C=C/c6cccnc6)CC[C@]5(C(=O)O)CC[C@@]4(C)[C@]3(C)CC[C@@H]12`: the growth in the assay on NCI-H23 lung was -60.4% [100 µM] (active); with NCI-H226 lung it was -37.4% [100 µM] (active); in the assay on NCI-H322M lung, -97.2% [100 µM] (active); with HOP-62 NSCLC it was -66.8% [100 µM] (active); in the assay with NCI-H460 lung it was -43.9% [100 µM] (active); in the assay on HOP-92 NSCLC, -63.5% [100 µM] (active). For the same compound, the growth was -71.6% [100 µM] (active) in the assay with NCI-H522 lung; -13.6% [100 µM] (active) with A549/ATCC NSCLC; -39.5% [100 µM] (active) in the assay on 786-0 renal; -55.9% [100 µM] (active) in the assay with COLO 205 colon; -80.6% [100 µM] (active) in the assay on DU-145 prostate; 6.57% [100 µM] (active) in the assay with K-562 leukemia. For the same compound, the growth is -73.8% [100 µM] (active) in the assay with MALME-3M melanoma; -34.6% [100 µM] (active) with MDA-MB-231 breast; -61.9% [100 µM] (active) in the assay on RXF 393 renal; -34.9% [100 µM] (active) in the assay with SF-268 CNS; -75.8% [100 µM] (active) in the assay on SF-295 CNS; -56.9% [100 µM] (active) in the assay on SF-539 CNS. For the same compound, the growth with UACC-257 melanoma is -52% [100 µM] (active); with M14 melanoma it was -38.4% [100 µM] (active).
For the compound `CSc1cccc([N+](=O)[O-])c1`, the growth with NCI-H23 lung was 109%; with NCI-H226 lung, 104%; in the assay on NCI-H322M lung, 102%; in the assay with HOP-62 NSCLC, 105%; with NCI-H460 lung it was 114%; in the assay with HOP-92 NSCLC, 106%. The growth was 84% in the assay on NCI-H522 lung; 101% in the assay on A549/ATCC NSCLC; 101% in the assay with 786-0 renal; 107% with COLO 205 colon; 110% in the assay on DU-145 prostate; 96.6% with K-562 leukemia. In addition, the growth in the assay on MALME-3M melanoma was 103%; with MDA-MB-231 breast, 101%; in the assay on RXF 393 renal, 99%; with SF-268 CNS it was 110%; in the assay with SF-295 CNS, 106%; in the assay on SF-539 CNS, 96.2%. Further, the growth in the assay on UACC-257 melanoma was 103%; with M14 melanoma, 102%.
For `CCCCCC1CCCCN1C(=O)OCCCC` (stereo not given), the growth in the assay on NCI-H23 lung is 62%; with NCI-H226 lung, 87.5%; in the assay with NCI-H322M lung it was 103%; with HOP-62 NSCLC it was 122%; in the assay on NCI-H460 lung, 99.9%; with HOP-92 NSCLC, 113%. For the same compound, the growth in the assay with NCI-H522 lung is 32%; with A549/ATCC NSCLC, 114%; in the assay on 786-0 renal, 104%; in the assay on COLO 205 colon, 111%; with DU-145 prostate, 118%; in the assay on K-562 leukemia it was 109%. Besides, the growth is 88.9% in the assay on MALME-3M melanoma; 77.5% with MDA-MB-231 breast; 96.9% with RXF 393 renal; 99.1% with SF-268 CNS; 89.3% in the assay with SF-295 CNS; 92% with SF-539 CNS. For the same compound, the growth with UACC-257 melanoma was -7.74% (active); in the assay on M14 melanoma, 105%.
As to `CC(C)c1ccc(C(=O)Nc2sc3c(c2C#N)CCC(=O)C3)cc1`, the growth in the assay on NCI-H23 lung is -5.74% (active); with NCI-H226 lung it was 50.5%; in the assay with NCI-H322M lung, 71.9%; in the assay on HOP-62 NSCLC, 36.9%; with NCI-H460 lung it was 3.31% (active); in the assay with HOP-92 NSCLC, -52.2% (active). The growth in the assay with NCI-H522 lung is -36.7% (active); in the assay with A549/ATCC NSCLC, 15%; with 786-0 renal, 8.77% (active); with COLO 205 colon, -36.5% (active); in the assay with DU-145 prostate, 43.9%; in the assay on K-562 leukemia, 1.57% (active). Moreover, the growth in the assay on MALME-3M melanoma was -41.2% (active); with MDA-MB-231 breast it was -39.6% (active); with RXF 393 renal, -38.5% (active); in the assay with SF-268 CNS, 26.9%; in the assay on SF-295 CNS it was -7.58% (active); with SF-539 CNS, -48.4% (active). Besides, the growth with UACC-257 melanoma is -2.97% (active); in the assay with M14 melanoma, -6.52% (active).
